For six molecules, potency estimated from few doses results are on record in publication PMC11062922 (Nature Chemical Biology, 2023).

What all share (parameters): species or system human, MV4-11 + K-562 + COLO205 + SK-N-BE2 + OVCAR-8
The test system of one experiment is CSNK1D. The note with it: read-out: apparent Kd, n = 1.
In the next experiment the test system is CSNK1E. Particulars: read-out: apparent Kd, n = 1.
The next experiment deals with DYRK1A. Particulars: read-out: apparent Kd, n = 1.
A further experiment relates to LATS1. Particulars: read-out: apparent Kd; compound concentrations: 100 nM and 1000 nM (sheet 'Samples'), CATDS: 0.13446121771830499; n = 1.
In a further experiment the test system is NNT. The note with it: read-out: apparent Kd; compound concentrations: 100 nM and 1000 nM (sheet 'Samples'), CATDS: 0.14488734368084999; n = 1.
The test system of the next experiment is PKN2. The note with it: read-out: apparent Kd; compound concentrations: 100 nM and 1000 nM (sheet 'Samples'), CATDS: 0.15546286258013101; n = 1.
The test system of another experiment is RPS6KB1. Particulars: read-out: apparent Kd; compound concentrations: 100 nM and 1000 nM (sheet 'Samples'), CATDS: 0.17749177686381501; n = 1.
Another experiment relates to IARS. Particulars: read-out: apparent Kd; compound concentrations:100 nM and 1000 nM (sheet 'Samples'); n = 1.
For the next experiment, the system named is MAPK14. Particulars: read-out: apparent Kd, n = 1.
A further experiment relates to NQO1. Particulars: read-out: apparent Kd; compound concentrations:100 nM and 1000 nM (sheet 'Samples'); n = 1.
The subject of a further experiment is CSNK1A1. The note with it: read-out: apparent Kd, n = 1.
For a further experiment, the system named is MAPK11. Particulars: read-out: apparent Kd, n = 1.
In a further experiment the test system is MAPK9. Particulars: read-out: apparent Kd, n = 1.
The test system of another experiment is NLK. Particulars: read-out: apparent Kd, n = 1.
The next experiment relates to PKN3. Particulars: read-out: apparent Kd; compound concentrations:100 nM and 1000 nM (sheet 'Samples'); n = 1.
Another experiment concerns CLK1. The note with it: read-out: apparent Kd; compound concentrations:100 nM and 1000 nM (sheet 'Samples'); n = 1.
The next experiment concerns CLK4. The note with it: read-out: apparent Kd; compound concentrations:100 nM and 1000 nM (sheet 'Samples'); n = 1.
The subject of the next experiment is GSK3A. The note with it: read-out: apparent Kd; compound concentrations:100 nM and 1000 nM (sheet 'Samples'); n = 1.
The test system of the next experiment is GSK3B. The note with it: read-out: apparent Kd; compound concentrations:100 nM and 1000 nM (sheet 'Samples'); n = 1.
For the next experiment, the system named is MAPK10. Particulars: read-out: apparent Kd; compound concentrations: 100 nM and 1000 nM (sheet 'Samples'), CATDS: 9.1300875893450595E-2; n = 1.
The next experiment has as its system MAPK8. The note with it: read-out: apparent Kd; compound concentrations: 100 nM and 1000 nM (sheet 'Samples'), CATDS: 4.9540433468536101E-2; n = 1.
For a further experiment, the system named is RIPK2. Particulars: read-out: apparent Kd; compound concentrations: 100 nM and 1000 nM (sheet 'Samples'), CATDS: 6.8515245953885195E-2; n = 1.
In the next experiment the test system is RIPK3. Particulars: read-out: apparent Kd; compound concentrations: 100 nM and 1000 nM (sheet 'Samples'), CATDS: 4.8358331607940903E-2; n = 1.
Setting [1] is: compound concentrations:100 nM and 1000 nM (sheet 'Samples').

Where two headings read alike, the source gives them in different places.

Regarding `CCc1nccc2c1nc(-c1nonc1N)n2CC` [SB-751148], the potency estimated from few doses with CSNK1D (compound concentrations: 100 nM and 1000 nM (sheet 'Samples'), CATDS: 0.159181013373493) is 1.09 µM; with CSNK1E (compound concentrations: 100 nM and 1000 nM (sheet 'Samples'), CATDS: 0.120883925571631) it was 1.96 µM; in the experiment on DYRK1A (compound concentrations: 100 nM and 1000 nM (sheet 'Samples'), CATDS: 0.124378507371426), 1.83 µM; in the experiment on LATS1 it was 1.53 µM; with NNT, 1.31 µM; in the experiment with PKN2, 1.14 µM. Further, the potency estimated from few doses in the experiment with RPS6KB1 is 0.902 µM.

Consider `Fc1ccc(-c2ncn(C3CCNCC3)c2-c2ccnc(Oc3ccc(Oc4ccccc4)cc3)n2)cc1` [SB-245392], for which the potency estimated from few doses was 0.616 µM in the experiment on CSNK1D (setting [1]); 1.2 µM in the experiment with CSNK1E (setting [1]); 2.11 µM with IARS; 0.571 µM with MAPK14 (setting [1]); 1.71 µM in the experiment on NQO1.

Turning to `Fc1ccc(-c2ncn(C3CCNCC3)c2-c2ccnc(Oc3ccccc3)n2)cc1` [SB-239272], the potency estimated from few doses is 1.38 µM in the experiment on CSNK1A1 (setting [1]); 0.0887 µM in the experiment with CSNK1D (setting [1]); 0.191 µM in the experiment with CSNK1E (setting [1]); 0.0454 µM in the experiment on MAPK11 (setting [1]); 0.0125 µM in the experiment with MAPK14 (setting [1]); 1.11 µM with MAPK9 (setting [1]). The potency estimated from few doses with NLK (setting [1]) is 1.5 µM; in the experiment on PKN3, 2.09 µM.

With `COc1ccc(CSc2nnc(-c3ccc4ncsc4c3)o2)cc1C(F)(F)F` [TPKI-91], the potency estimated from few doses in the experiment on CLK1 was 0.549 µM; with CLK4 it was 0.599 µM; in the experiment on GSK3A, 0.131 µM; in the experiment on GSK3B, 0.0725 µM.

For `O=c1[nH]cc(-c2ccc(O)cc2)c2sc(-c3ccncc3)cc12` [GSK1033723A], the potency estimated from few doses with CLK1 was 0.471 µM; in the experiment on CLK4 it was 0.148 µM; in the experiment with DYRK1A (setting [1]), 1.55 µM; with GSK3B it was 1.22 µM.

`CN1CCC(n2cnc(-c3ccc(F)cc3)c2-c2ccnc(Nc3ccccc3)n2)CC1` [SB-236687]: the potency estimated from few doses is 0.341 µM in the experiment with CSNK1A1 (compound concentrations: 100 nM and 1000 nM (sheet 'Samples'), CATDS: 5.98984637657098E-2); 0.0303 µM with CSNK1D (compound concentrations: 100 nM and 1000 nM (sheet 'Samples'), CATDS: 0.13245154437339501); 0.0662 µM in the experiment on CSNK1E (compound concentrations: 100 nM and 1000 nM (sheet 'Samples'), CATDS: 9.7404692081277694E-2); 0.079 µM in the experiment with MAPK10; 0.122 µM in the experiment with MAPK11 (compound concentrations: 100 nM and 1000 nM (sheet 'Samples'), CATDS: 7.8830615244885299E-2); 0.00698 µM with MAPK14 (compound concentrations: 100 nM and 1000 nM (sheet 'Samples'), CATDS: 0.23867511815935299). In addition, the potency estimated from few doses with MAPK8 was 1.08 µM; with MAPK9 (compound concentrations: 100 nM and 1000 nM (sheet 'Samples'), CATDS: 8.0964581891509499E-2) it was 0.112 µM; with NLK (compound concentrations: 100 nM and 1000 nM (sheet 'Samples'), CATDS: 7.7822094948188494E-2), 0.127 µM; in the experiment on RIPK2 it was 0.196 µM; in the experiment on RIPK3 it was 1.33 µM.
